These results are taken from PubChem BioAssay (NCATS).

The source made the active and inactive calls. The rule behind the calls is not given here.

The conditions of this assay: Ebola virus entry assay, blue channel fluorescence.
Turning to `COc1cc(C(=O)NS(=O)(=O)c2ccccc2C)ccc1Cc1cn(C)c2ccc(NC(=O)OC3CCCC3)cc12`, the outcome was inactive.

Take `CNCCCC12CCC(c3ccccc31)c1ccccc12`: the AC50 (usually the concentration giving half of the maximal activity seen) is 3.55 µM (active).

Take `CCS(=O)(=O)CCn1c([N+](=O)[O-])cnc1C`: the result was inactive.

In the case of `COc1c(N2C[C@@H]3CCCN[C@@H]3C2)c(F)cc2c(=O)c(C(=O)O)cn(C3CC3)c12`, the molecule was called inactive.
